From PubChem BioAssay (NCATS) come the findings set out here.

Values joined by “and” are separate entries in the source; they are usually repeats but may differ in a detail not shown here. Identical values can stand only once. Records with an inconclusive call do not appear. Entries that show only a call come without a potency. Active and inactive are the calls of the source. Unless noted, the call rests on the fitted dose curve.

Test [1] is described as follows: Inducers of the Endoplasmic Reticulum Stress Response (ERSR) in human glioma: Validation (AID 504836; active means well fitted curve in the direction sought with a large enough effect; an effect the other way counts as inactive or inconclusive). In short, it runs like this: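 ERSR induction read as luciferase luminescence (Bright-Glo, 10 min at room temperature) in stably transfected human U87-MG glioma cells exposed to compounds for 16 h, using GRP78 as sensor.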
Test [2] addresses Bile acid receptor (Homo sapiens) (UniProt Q96RI1). The test is described as follows: qHTS assay for small molecule agonists of farnesoid X receptor signaling (AID 588527). Further: series mostly up to about 77 µM. As to conditions: HEK293T FXR-UAS-bla, beta-lactamase ratio, 16 h; stronger effect = higher value. In short, it runs like this:
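Quantitative HTS used FXR-UAS-bla HEK293T cells with 16 h compound incubation at 37 C. EC50 values came from concentration-response curves normalized to chenodeoxycholic acid.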
(Quantitative high-throughput screening tests each substance at several concentrations.)

Test [3] concerns the target Peroxisome proliferator-activated receptor delta (Homo sapiens) (UniProt Q03181). Put plainly: qHTS assay for small molecule agonists of peroxisome proliferator-activated receptor delta signaling (AID 588534). In short, it runs like this:
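Fluorescence from CCF4 substrate cleavage by beta-lactamase reporter, read 2 hrs at RT, measured agonist activity. Compounds were tested with 18 hrs exposure at 37 C. Concentration-response data fitted to Hill equation.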

The target of test [4] is Glucocorticoid receptor (Homo sapiens) (UniProt P04150). The test is described as follows: qHTS assay for small molecule agonists of glucocorticoid receptor signaling (AID 588532; active means well fitted curve in the direction sought with a large enough effect in the signal ratio, with a control signal flat; the % refers to the signal ratio). The following applies: HeLa MMTV-bla, beta-lactamase ratio, agonist, 18 h; stronger effect = higher value; percent of dexamethasone control, DMSO zero. In short, it runs like this: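 Agonist-mode qHTS: GRE-driven beta-lactamase in HeLa cells exposed 18 h to titrated compounds (up to 92 uM), then CCF4 ratio read after 2 h at RT; Hill-fitted EC50, efficacy relative to 0.1 uM dexamethasone.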

Test [5] deals with Ubiquitin carboxyl-terminal hydrolase 1 (Homo sapiens) (UniProt O94782). Put plainly: Inhibitors of USP1/UAF1: Pilot qHTS (AID 504865; active means well fitted curve in the direction sought with a large enough effect; an effect the other way counts as inactive or inconclusive;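 further: rhodamine fluorescence freed from ubiquitin-rhodamine substrate followed over time; top concentration of the series differs between compounds; nearly all actives have a fitted effect of over 35% in size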). In short, it runs like this: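 Deubiquitinase activity followed as kinetic rhodamine fluorescence release from 150 nM Ub-Rho. 1 nM USP1/UAF1 with compound, after 15 min room-temperature preincubation, in HEPES pH 7.8 buffer containing TCEP, EDTA, BSA and Tween-20.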

Test [6] concerns the target Estrogen receptor (Homo sapiens) (UniProt P03372). The test is described as follows: qHTS assay for small molecule antagonists of estrogen receptor alpha signaling (AID 588513; active means well fitted curve in the direction sought with a large enough effect in the signal ratio, with a control signal flat, not every such curve was filed as active; the % refers to the signal ratio). In short, it runs like this: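 Antagonist mode: inhibition of 0.5 nM 17-beta-estradiol-driven beta-lactamase reporter in HEK 293 ER-alpha-UAS-bla cells, 18 h at 37C, CCF4 readout after 2 h at RT. Normalised to estradiol and DMSO; titration fitted to Hill.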

Test [7] concerns the target Glucocorticoid receptor (Homo sapiens) (UniProt P04150). The test is described as follows: qHTS assay for small molecule antagonists of glucocorticoid receptor signaling (AID 588533; active means well fitted inhibition curve with a large enough effect in the signal ratio, with a control signal flat, not every such curve was filed as active; the % refers to the signal ratio;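 further: cells stimulated with 2 nM dexamethasone as agonist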). In short, it runs like this: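 Antagonist-mode qHTS: compound titrations added to GRE-bla HeLa cells, then dexamethasone 2 nM final; 18 h, 37 C. CCF4 FRET fluorescence normalized to dexamethasone and DMSO; IC50 from Hill fit.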

Test [8] in a line: qHTS for Inhibitors of ATXN expression: Validation of Cytotoxic Assay (AID 588349; active means well fitted curve in the direction sought with a large enough effect; an effect the other way counts as inactive or inconclusive; further: potency means the concentration at half of the fitted maximal effect). In short, it runs like this:
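Read-out: ATP-based luminescence (CellTiter Glo) reflecting viability of HEK293 cells after 72 hr incubation at 37 degrees C with a concentration series of each compound.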

Test [9] is described as follows: qHTS assay for small molecule antagonists of peroxisome proliferator-activated receptor delta signaling (AID 588535).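 Further: cells co-treated with a PPAR-delta agonist as stimulator during compound exposure.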 As to conditions: HEK293T PPARd-UAS-bla, beta-lactamase FRET ratio, 18 h; 460 nm channel. In short, it runs like this:
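HEK293T PPAR-delta-UAS-bla cells, 4000/well, 2% charcoal/dextran FBS; 5 h 37 C; cpd titration; 18 h 37 C; CCF4 2 h RT; FI 460/530 nm; Hill fit → IC50, efficacy.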

Test [10] has as its target Estrogen receptor (Homo sapiens) (UniProt P03372). The test is described as follows: qHTS assay for small molecule agonists of estrogen receptor alpha signaling (AID 588514). Further: nearly all actives have a fitted effect of over 70% in size. Further: potency means the concentration at half of the fitted maximal effect. In short, it runs like this: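 Cells were plated at 5000/well, incubated 4 hrs at 37 C, dosed with compound titration series, incubated 18 hrs at 37 C, loaded with CCF4 dye for 2 hrs at RT, then fluorescence was read.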

The target of test [11] is DNA dC->dU-editing enzyme APOBEC-3G (Homo sapiens) (UniProt Q9HC16). Put plainly: qHTS for inhibitors of Vif-A3G interactions: Validation (AID 588379; active means well fitted curve in the direction sought with a large enough effect; an effect the other way counts as inactive or inconclusive). In short, it runs like this:
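HeLa cells stably expressing Vif and A3G-eYFP, 700 cells/well, incubated overnight at 37 deg C, then exposed to compound overnight at 37 deg C. Inhibition of Vif-mediated degradation read as increased yellow fluorescence (Ex 488/Em 500-530) by laser-scanning cytometry.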

Test [12] deals with Bile acid receptor (Homo sapiens) (UniProt Q96RI1). The test is described as follows: qHTS assay for small molecule antagonists of farnesoid X receptor signaling (AID 588526). In short, it runs like this: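 Beta-lactamase reporter antagonist mode: HEK293T FXR-UAS-bla cells, titrated compound, CDCA stimulation, 16 h 37 C, CCF4 dye 2 h RT. Data normalized to CDCA 50 uM and DMSO; Hill-fit IC50.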
Chain of Bile acid receptor (Homo sapiens) (Q96RI1 whole entry, looked up): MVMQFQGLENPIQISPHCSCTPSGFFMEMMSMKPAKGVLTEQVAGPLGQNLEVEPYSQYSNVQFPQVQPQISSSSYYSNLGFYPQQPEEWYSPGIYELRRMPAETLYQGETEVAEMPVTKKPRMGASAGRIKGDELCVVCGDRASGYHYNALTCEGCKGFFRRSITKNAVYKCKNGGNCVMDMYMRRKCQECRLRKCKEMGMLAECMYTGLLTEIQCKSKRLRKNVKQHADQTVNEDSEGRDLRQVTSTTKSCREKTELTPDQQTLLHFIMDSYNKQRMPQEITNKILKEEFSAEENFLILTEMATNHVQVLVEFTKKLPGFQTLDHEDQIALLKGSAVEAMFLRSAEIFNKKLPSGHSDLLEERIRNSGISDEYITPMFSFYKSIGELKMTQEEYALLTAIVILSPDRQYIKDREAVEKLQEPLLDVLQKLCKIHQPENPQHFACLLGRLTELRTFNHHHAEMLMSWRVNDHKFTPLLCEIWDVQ

Chain of Estrogen receptor (Homo sapiens) (P03372 whole entry, looked up): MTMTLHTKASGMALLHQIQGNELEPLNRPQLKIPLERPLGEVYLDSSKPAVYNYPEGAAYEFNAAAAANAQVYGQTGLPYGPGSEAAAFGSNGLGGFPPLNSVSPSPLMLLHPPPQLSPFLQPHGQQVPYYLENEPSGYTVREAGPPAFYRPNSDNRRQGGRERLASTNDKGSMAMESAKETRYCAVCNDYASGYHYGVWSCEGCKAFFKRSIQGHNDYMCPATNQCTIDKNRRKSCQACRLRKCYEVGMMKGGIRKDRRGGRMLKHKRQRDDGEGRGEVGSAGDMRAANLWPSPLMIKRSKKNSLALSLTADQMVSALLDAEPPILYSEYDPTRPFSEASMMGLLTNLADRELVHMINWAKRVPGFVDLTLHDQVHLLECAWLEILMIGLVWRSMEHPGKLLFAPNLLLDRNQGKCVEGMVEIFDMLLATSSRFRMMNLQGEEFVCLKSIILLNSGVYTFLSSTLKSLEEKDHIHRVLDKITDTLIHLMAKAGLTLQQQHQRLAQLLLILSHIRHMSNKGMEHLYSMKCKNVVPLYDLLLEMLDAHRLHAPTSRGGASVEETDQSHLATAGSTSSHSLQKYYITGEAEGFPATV
Chain of DNA dC->dU-editing enzyme APOBEC-3G (Homo sapiens) (Q9HC16 whole entry, looked up): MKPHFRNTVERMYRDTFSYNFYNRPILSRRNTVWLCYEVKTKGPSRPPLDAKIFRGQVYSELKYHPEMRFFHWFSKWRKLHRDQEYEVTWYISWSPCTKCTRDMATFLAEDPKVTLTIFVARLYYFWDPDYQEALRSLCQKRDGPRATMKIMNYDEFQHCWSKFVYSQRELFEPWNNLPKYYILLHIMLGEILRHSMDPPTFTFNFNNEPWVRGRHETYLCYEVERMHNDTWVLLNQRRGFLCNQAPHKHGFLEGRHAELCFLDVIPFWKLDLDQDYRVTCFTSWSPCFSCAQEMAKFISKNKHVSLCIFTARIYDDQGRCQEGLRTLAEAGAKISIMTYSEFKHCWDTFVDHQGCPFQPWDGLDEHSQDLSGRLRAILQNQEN
Chain of Glucocorticoid receptor (Homo sapiens) (P04150 whole entry, looked up): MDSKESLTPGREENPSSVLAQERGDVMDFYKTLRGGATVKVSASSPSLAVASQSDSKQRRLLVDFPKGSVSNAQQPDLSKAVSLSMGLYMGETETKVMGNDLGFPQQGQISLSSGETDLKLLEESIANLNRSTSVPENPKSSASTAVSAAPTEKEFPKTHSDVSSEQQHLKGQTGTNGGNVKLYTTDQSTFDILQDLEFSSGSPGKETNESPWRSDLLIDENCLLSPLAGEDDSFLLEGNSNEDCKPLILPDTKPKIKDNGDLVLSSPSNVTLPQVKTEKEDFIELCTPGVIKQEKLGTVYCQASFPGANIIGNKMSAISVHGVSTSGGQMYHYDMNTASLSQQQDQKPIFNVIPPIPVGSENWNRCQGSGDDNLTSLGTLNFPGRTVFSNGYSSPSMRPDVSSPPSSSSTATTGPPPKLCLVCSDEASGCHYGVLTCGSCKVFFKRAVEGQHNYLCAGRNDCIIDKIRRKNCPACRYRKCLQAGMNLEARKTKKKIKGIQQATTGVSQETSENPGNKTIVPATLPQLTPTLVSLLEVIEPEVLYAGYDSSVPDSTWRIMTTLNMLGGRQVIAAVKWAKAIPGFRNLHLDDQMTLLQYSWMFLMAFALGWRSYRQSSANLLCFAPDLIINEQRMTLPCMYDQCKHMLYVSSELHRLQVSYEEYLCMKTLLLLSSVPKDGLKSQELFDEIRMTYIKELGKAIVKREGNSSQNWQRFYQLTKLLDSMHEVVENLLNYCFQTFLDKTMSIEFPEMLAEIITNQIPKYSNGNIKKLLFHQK
Chain of Ubiquitin carboxyl-terminal hydrolase 1 (Homo sapiens) (O94782 whole entry, looked up): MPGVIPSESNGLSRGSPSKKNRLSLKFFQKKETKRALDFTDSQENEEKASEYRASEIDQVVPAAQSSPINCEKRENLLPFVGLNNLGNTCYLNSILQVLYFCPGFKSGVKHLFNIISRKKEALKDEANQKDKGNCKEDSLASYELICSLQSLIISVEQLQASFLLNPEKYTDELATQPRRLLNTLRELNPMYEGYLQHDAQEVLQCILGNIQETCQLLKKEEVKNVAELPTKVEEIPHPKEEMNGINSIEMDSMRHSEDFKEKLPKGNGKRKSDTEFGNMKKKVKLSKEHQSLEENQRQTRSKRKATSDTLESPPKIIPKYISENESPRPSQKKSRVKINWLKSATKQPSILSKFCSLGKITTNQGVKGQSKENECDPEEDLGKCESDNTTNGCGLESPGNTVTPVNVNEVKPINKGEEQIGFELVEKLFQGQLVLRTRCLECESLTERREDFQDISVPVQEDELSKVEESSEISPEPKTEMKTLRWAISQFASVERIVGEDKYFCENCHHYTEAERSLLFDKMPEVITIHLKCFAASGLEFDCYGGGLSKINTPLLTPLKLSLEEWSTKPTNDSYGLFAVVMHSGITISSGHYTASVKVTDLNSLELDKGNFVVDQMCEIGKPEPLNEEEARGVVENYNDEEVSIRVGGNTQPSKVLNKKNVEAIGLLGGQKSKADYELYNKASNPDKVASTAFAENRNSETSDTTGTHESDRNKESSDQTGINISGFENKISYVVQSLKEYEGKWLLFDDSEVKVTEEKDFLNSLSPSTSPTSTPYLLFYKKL
Chain of Peroxisome proliferator-activated receptor delta (Homo sapiens) (Q03181 whole entry, looked up): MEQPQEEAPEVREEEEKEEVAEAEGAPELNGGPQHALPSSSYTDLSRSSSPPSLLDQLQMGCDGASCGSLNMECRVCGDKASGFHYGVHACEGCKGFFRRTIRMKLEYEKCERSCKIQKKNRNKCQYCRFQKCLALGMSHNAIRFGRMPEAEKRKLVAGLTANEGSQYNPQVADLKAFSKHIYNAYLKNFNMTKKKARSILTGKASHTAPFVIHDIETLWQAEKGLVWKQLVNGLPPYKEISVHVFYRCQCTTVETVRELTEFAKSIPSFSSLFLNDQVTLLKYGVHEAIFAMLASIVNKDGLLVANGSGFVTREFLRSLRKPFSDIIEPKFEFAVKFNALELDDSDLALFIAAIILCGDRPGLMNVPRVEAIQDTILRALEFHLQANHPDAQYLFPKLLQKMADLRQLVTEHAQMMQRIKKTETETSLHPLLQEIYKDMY

On to `Cc1ccccc1C(OCCN(C)C)c1ccccc1` (stereo not drawn), for which the call in test [1] and in [3] was inactive. In [2], the activation was -1.23% (inactive).
In the case of `COc1ccc(Cl)cc1C(=O)NCCc1ccc(S(=O)(=O)NC(=O)NC2CCCCC2)cc1`, the call in test [1] was inactive. The activation in [2] was 0.916% (inactive).
For `CCCN(CCC)CCc1cccc2c1CC(=O)N2`, in test [1], the call was inactive.
Regarding `O=c1[nH]cc(F)c(=O)[nH]1`, the call in [1] and in [3] was inactive. Further, the activation in [2] is -1.24% (inactive).
Consider `CN(C)CCOC(C)(c1ccccc1)c1ccccn1` (stereo not drawn), for which the outcome in [1] and in test [3] was inactive. The activation in test [2] was -1.68% (inactive).
For the molecule `Cn1ccc2cc3c(cc21)CCN3C(=O)Nc1cccnc1`, in test [1], the molecule was classed as inactive.
Turning to `CC(COc1ccccc1)N(CCCl)Cc1ccccc1` (stereo not drawn), the call in test [1] and in test [3] was inactive. The activation in [4] is -12.9% (inactive).
Take `COc1cc2nc(N(C)CCCNC(=O)C3CCCO3)nc(N)c2cc1OC` (stereo not drawn): the call in test [1] was inactive.
`CN/C(=C\[N+](=O)[O-])NCCSCc1ccc(CN(C)C)o1`: the outcome in [1] was inactive.
Take `CC1(C)NC(=O)N(c2ccc([N+](=O)[O-])c(C(F)(F)F)c2)C1=O`: the call in [1] was inactive. Besides, the activation in test [2] was 0.399% (inactive).
In the case of `COc1cc2c(c(OC)c1OC)-c1ccc(OC)c(=O)cc1[C@@H](NC(C)=O)CC2`, the molecule was classed as inactive in test [1] and in [6]. The Potency result in test [5] and in test [7] was “inactive” throughout. Moreover, the activation was -2.29% (inactive) in test [2]; -3.94% (inactive) and -2.86% (inactive) in test [4].
With `CCOC(=O)N1CCC(=C2c3ccc(Cl)cc3CCc3cccnc32)CC1`, the molecule was called inactive in test [1].
With `CCCCNC(=O)NS(=O)(=O)c1ccc(C)cc1`, the result in [1] and in [3] was inactive. Also, in test [2], the activation is 0.0302% (inactive) and 2.67% (inactive).
`O=NN(CCCl)C(=O)NCCCl`: the result in test [1] and in [3] was inactive.
As for `CCCC(CCC)C(=O)O`, the call in [1] was inactive.
Turning to `CNCCC(Oc1ccc(C(F)(F)F)cc1)c1ccccc1` (stereo not drawn), in test [1], the molecule was classed as inactive. For the same molecule, the Potency in test [8] was 28.2 µM (active).
As for `Oc1ccc(C2CNCCc3c2cc(O)c(O)c3Cl)cc1` (stereo not drawn), the outcome in test [1] was inactive.
Still for that read-out and setting: the same measure for `CC(CN(C)C)CN1c2ccccc2CCc2ccccc21` (stereo not drawn): “inactive”.
For the molecule `CN(Cc1cnc2nc(N)nc(N)c2n1)c1ccc(C(=O)N[C@@H](CCC(=O)O)C(=O)O)cc1`, the molecule was called inactive in test [1]. Besides, in [2], the activation was -5.02% (inactive).
On to `CC#C[C@]1(O)CC[C@H]2[C@@H]3CCC4=CC(=O)CCC4=C3[C@@H](c3ccc(N(C)C)cc3)C[C@@]21C`, for which the molecule was classed as inactive in [1].
On to `CC1=C(/C=C/C(C)=C/C=C/C(C)=C/C(=O)Nc2ccc(O)cc2)C(C)(C)CCC1`, for which the molecule was called inactive in test [1] and in test [3]. For the same molecule, the activation in test [2] is -5.41% (inactive).
With `Oc1cccc2cccnc12`, the Potency entry in [5] is “inactive”. Besides, the activation in test [2] is -3.45% (inactive) and -4.35% (inactive). Besides, the molecule was called inactive in test [3]. In test [9], the max response was -10.4% and -24.8%.
Consider `Nc1ncn([C@@H]2O[C@H](CO)[C@@H](O)[C@H]2O)c(=O)n1`, for which the result in test [1] and in test [3] was inactive.
On to `C#CCOC(C(=O)OCCN(C)C)(c1ccccc1)c1ccccc1`, for which the Potency entry in test [5] was “inactive”.
As to `C[C@]12C/C(=C/O)C(=O)C[C@@H]1CC[C@@H]1[C@@H]2CC[C@@]2(C)[C@H]1CC[C@]2(C)O`, in [10], the Potency is 0.562 µM (active). Further, the activation was 1.58% (inactive) in test [2] and -7.95% (inactive) in [4].
For `NC(=Nc1ccccc1)Nc1ccccc1`, the molecule was classed as inactive in test [6] and in test [3]. Further, the activation in test [2] is -1.85% (inactive) and 0.0042% (inactive); in [4] it was -8.4% (inactive).
For `NP(N)(=O)NC(=O)c1ccc(F)cc1`, in test [5], the Potency result is “inactive”. In addition, in test [11], the molecule was called inactive.
`CCCNC(=O)NS(=O)(=O)c1ccc(Cl)cc1`: the molecule was classed as inactive in test [1] and in [3].
As for `C[C@]12CCC(=O)C(O)=C1CC[C@@H]1[C@@H]2CC[C@]2(C)C(=O)CC[C@@H]12`, the outcome in [6] was inactive. Also, the activation in test [4] is 2.34% (inactive). Moreover, the Potency result in test [7] is “inactive”.
In the case of `O=[N+]([O-])c1cc([As](=O)(O)O)ccc1O`, in test [5], the Potency result is “inactive”.
Still for that read-out and setting: the same measure for `CC(C)(C)NCC(O)c1cc(Cl)c(N)c(Cl)c1` (stereo not drawn): “inactive”.
As to `Oc1ccccc1-c1ccccc1`, the Potency entry in test [5] and in test [10] was “inactive” throughout. Besides, the molecule was classed as inactive in test [6] and in [3]. Moreover, in test [9], the max response is -47.4% and 9.69% and -13.4%.
For the molecule `c1ccc2c(c1)Nc1ccccc1S2`, the molecule was called inactive in test [6] and in [3]. For the same molecule, in test [10], the Potency entry is “inactive”. In addition, in test [9], the max response is 32.2% and -35%.
Take `CC(C)NCC(O)c1ccc(O)c(O)c1` (stereo not drawn): the Potency result in test [8] was “inactive”. In test [3], the call was inactive.
With `Cc1ccc(-c2nc3ccc(C)cn3c2CC(=O)N(C)C)cc1`, in test [5], the Potency result was “inactive”.
Turning to `O=C1CCC(N2C(=O)c3ccccc3C2=O)C(=O)N1` (stereo not drawn), the outcome in test [1] and in [3] was inactive.
`C#CCN(C)[C@H](C)Cc1ccccc1`: in [5], the Potency result was “inactive”. Also, the call in test [11] was inactive.
Regarding `CC(C)(N)Cc1ccc(Cl)cc1`, the Potency result in test [5] was “inactive”.
Turning to `OCCOc1ccccc1`, the molecule was called inactive in test [6] and in [3]. Further, the Potency entry in [10], in [12] and in test [7] was “inactive” throughout. In addition, the activation in test [2] is 0.0237% (inactive) and -6.3% (inactive) and -0.639% (inactive); in test [4], 0.307% (inactive) and -9.57% (inactive) and -3.52% (inactive). In addition, the max response in [9] was 16.7% and 12.5% and -5.77%.
On to `CCN(CC)CCN1C(=O)CN=C(c2ccccc2F)c2cc(Cl)ccc21`, for which the Potency entry in test [5] is “inactive”.
Take `Clc1ccc(COC(Cn2ccnc2)c2ccc(Cl)cc2Cl)cc1` (stereo not drawn): the Potency entry in test [10] is “inactive”. Also, the activation in test [2] was 9.99% (inactive); in test [4] it was 9.41% (inactive). Also, the outcome in test [3] was inactive.
Turning to `CS(=O)c1ccc(-c2nc(-c3ccc(F)cc3)c(-c3ccncc3)[nH]2)cc1` (stereo not drawn), the Potency result in test [5] was “inactive”.
As to `CN(C)CCN(C)CCc1ccc(Cl)c(Cl)c1`, in test [11], the molecule was classed as inactive.
As for `COc1cc([C@@H]2c3cc4c(cc3[C@H](O)[C@H]3COC(=O)[C@H]23)OCO4)cc(OC)c1OC`, the Potency entry in test [5] was “inactive”.
As for `COc1cc(Cc2cnc(N)nc2N)cc(OC)c1OC`, the molecule was classed as inactive in [1] and in test [3].
For the molecule `COC1(CS(=O)c2ccccc2)CCN(CCc2c[nH]c3ccc(F)cc23)CC1` (stereo not drawn), the Potency result in test [5] was “inactive”. Besides, in test [11], the call was inactive.
`Cc1ccc(S(=O)(=O)NC(=O)NN2CCCCCC2)cc1`: the call in test [1] and in test [3] was inactive.
Take `CCC(C(N)=O)N1CCCC1=O` (stereo not drawn): the Potency result in test [5] is “inactive”.
Regarding `CCCC1CCCCN1` (stereo not drawn), the Potency entry in test [5] was “inactive”.
With `Oc1cc(Cl)ccc1Oc1ccc(Cl)cc1Cl`, in test [5], the Potency result was “inactive”. Also, the activation in [4] is -14.4% (inactive). Further, the molecule was called inactive in test [3]. The max response in [9] amounted to 38.5%.
As for `CCN(CC)C(=S)SSC(=S)N(CC)CC`, the result in test [1] and in [3] was inactive.
